Shown are actives, neighbours in structure and some others; about 6.3% of the full set was active somewhere.
Gal4-VP16 FLuc = VP16 counterscreen qHTS for inhibitors of ROR gamma transcriptional activity | Drosophila S2 Gal4-VP16 UAS-luciferase, luminescence, 20 h | Potency, µM (top dose mostly 53.6 µM), for inactives: at the top dose activity, negative = inhibition, hits mostly inhibitors | 310,000 tested, 3.5% active;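 further: Gal4-VP16 expression switched on by copper sulfate through the metallothionein promoter; on the % scale 0 is the no-effect control and ±100 the full control effect; nearly all actives have a fitted effect of over 50% in size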
ATXN viability = Viability Counterscreen for Primary qHTS for Inhibitors of ATXN expression | 400,000 tested, 0.49% active | AID 651635, 2014 | S2 cells (HEK-293 line with an ATXN2-luciferase reporter) viability, CellTiter-Fluor protease fluorescence, 24 h | Potency, µM (titrated, usually from 56.7 µM), hits mostly cytotoxic; further: nearly all actives have a fitted effect of over 40% in size
RORg inh = qHTS for inhibitors of ROR gamma transcriptional activity | Drosophila S2 Gal4-RORgamma UAS-luciferase reporter, 20 h | Potency, µM (top dose mostly 53.6 µM), inactives show top-dose activity change, negative = inhibition, hits mostly inhibitors | 310,000 tested, 5.4% active | AID 2551, 2010; further: on the % scale 0 is the no-effect control and ±100 the full control effect; nearly all actives have a fitted effect of over 60% in size
Target sequence (P51450 whole entry, looked up, the tested form may be a part): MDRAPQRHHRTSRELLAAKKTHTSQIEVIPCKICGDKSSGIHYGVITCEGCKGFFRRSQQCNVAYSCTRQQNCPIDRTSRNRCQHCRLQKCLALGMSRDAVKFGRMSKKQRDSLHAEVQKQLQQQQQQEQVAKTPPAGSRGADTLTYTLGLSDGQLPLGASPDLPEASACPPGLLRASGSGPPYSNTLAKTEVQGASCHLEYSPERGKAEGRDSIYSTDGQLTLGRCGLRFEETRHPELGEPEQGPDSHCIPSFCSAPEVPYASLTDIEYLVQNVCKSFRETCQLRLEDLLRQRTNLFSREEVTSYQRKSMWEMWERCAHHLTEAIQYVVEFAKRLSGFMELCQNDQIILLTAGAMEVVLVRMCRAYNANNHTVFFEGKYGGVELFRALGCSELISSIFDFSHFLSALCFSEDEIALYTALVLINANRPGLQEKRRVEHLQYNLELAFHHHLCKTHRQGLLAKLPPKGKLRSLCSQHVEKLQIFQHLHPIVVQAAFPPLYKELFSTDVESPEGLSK
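Drosophila S2 cells stably expressing Gal4-DBD/mouse RORγ fusion under metallothionein promoter plus UAS-luciferase; compound 1 h, then 700 uM CuSO4 induction for 20 h at ambient temperature; inhibition read as reduced luminescence.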
TGFb inhibitor = qHTS for Inhibitors of TGF-b. HepG2 CAGA-GFP TGF-b/SMAD3 reporter, GFP fluorescence, 18 h; TGF-beta stimulated, 500 pg/mL final. Potency, µM (doses to about 46.1 µM), inactives show at the top dose activity, negative = inhibition, most hits filed as inhibitors. 410,000 tested, 1.2% active. AID 588855, 2011; further: on the % scale 0 is the no-effect control and ±100 the full control effect; nearly all actives have a fitted effect of over 65% in size
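First, reporter cells (HEPG2 CAGA-GFP) rested 2 h at 37 degrees C. Next, compounds were pinned in and TGF-beta added to 500 pg/mL final. After 18 h, GFP was imaged per cell and summed per well.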
ATXN2 expr inh = Primary qHTS for Inhibitors of ATXN expression; HEK-293 ATXN2-luciferase reporter, luminescence, 24 h; Potency, µM (titrated, usually from 57 µM), inactives show at the top dose activity change, negative = inhibition, most hits filed as inhibitors; 360,000 tested, 0.72% active; further: on the % scale 0 is the no-effect control and ±100 the full control effect; nearly all actives have a fitted effect of over 55% in size
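ATXN2-luciferase reporter cells (luciferase flanked by upstream and downstream ATXN2 gene portions) were treated 24 h at 37 °C with compounds at up to 57 uM. SteadyGlo luminescence gave expression; GF-AFC fluorescence gave viability.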
HepG2 viability = qHTS for Inhibitors of TGF-b: Cytotox Counterscreen; HepG2 CAGA-GFP viability, ATP luminescence, 18 h; 410,000 tested, 0.76% active; Potency, µM (top dose mostly 46.1 µM), for inactives: at the top dose activity change, negative = cytotoxicity, actives largely listed as cytotoxic
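CellTiter-Glo luminescence gave cytotoxicity after 18 hours at 37 degrees C. The cells were HepG2 CAGA-GFP in 1% FBS DMEM, stimulated with 500 pg/mL TGF-beta after compound addition. %Activity was normalised to no-cell wells (complete cell-killing) and DMSO (no toxicity), and curves were fitted and classified.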
* = called active by the depositor; i = inactive; ? = inconclusive; / = no result shown; [ ] = remark or other dose. The call rests on the fitted dose curve; in most records, active means well fitted curve in the direction sought with a large enough effect; inconclusive means small, poorly fitted or top-dose-only effect, or another doubt; inactive means no such curve, though single readings can be large; an effect the other way counts as inactive or inconclusive. Potency means the concentration at half of the fitted maximal effect.

SMILES	Gal4-VP16 FLuc	ATXN viability	RORg inh	TGFb inhibitor	ATXN2 expr inh	HepG2 viability
CC(C)CCOc1ccc(CC(=O)NO)cc1	/	/	/	7.0%	/	-22.1%
O=C1NC(Cc2ccccc2)c2nc3ccc(F)cc3c(=O)n2-c2cc3ccccc3cc21 (centres undefined)	/	i	/	0.5%	0.0%	-5.7%
CCOC(=O)N1CCN(C2=C(NS(=O)(=O)c3ccccc3)C(=O)c3ccccc3C2=O)CC1	-11.3%	?	-37.6%	?	?	-97.5%
O=C(c1cn(C2CCCN(Cc3cc(Cl)ccc3O)C2)nn1)N1CCCCC1 (centres undefined)	/	i	/	/	/	/
COc1ccc(Cn2c(SCC#N)nc3ccc(N4CCOCC4)cc3c2=O)cc1	?	/	10µM*	22.4%	61.4%	-1.8%
Cc1cc2c(cc1C)N(C(=O)CSC1=NCCS1)C(C)(C)c1ssc(=S)c1-2	1.5%[0.365 µM]	i	3.98µM*	?	-26.1%	-0.2%
CCN1C(=O)/C(=C/c2ccc(C)s2)NC1=S	?	i	17.8µM*	24.7%	6.1%	-7.6%
CC(C)=CCC/C(C)=C/Cc1c(O)ccc(C(=O)/C=C/c2ccc(O)cc2)c1O	?	31.6µM*	-0.9%	?	?	-109.6%
CCN1CCCc2cc(CN(CCN3CCOCC3)C(=S)Nc3cccc(C)c3)ccc21	-2.5%[10 µM]	i	6.31µM*	3.9%	-24.5%	-18.1%
CCOc1ccc(C(C(=O)NC2CCCC2)N(C(=O)c2snc(C(N)=O)c2N)c2cccc(O)c2)cc1 (centres undefined)	4.7%	i	0.5%	7.0%	4.5%	9.5%
O=C(N/N=C/c1ccc(O)cc1O)/C(=C/c1ccccc1)CCO	?	?	11.2µM*	?	10µM*	-25.7%
CN(C)CCCN(C(=O)c1ccc([N+](=O)[O-])s1)c1nc2cc3c(cc2s1)OCCO3	?	?	12.6µM*	?	-24.0%	-64.4%
CC(C)Cn1c(Cc2ccccc2)n[nH]c1=S	0.0%	i	4.47µM*	-4.1%	3.7%	-11.4%
COc1cc(NC(=S)N2CCN(c3ccccn3)CC2)cc(OC)c1	?	i	11.2µM*	-19.7%	-7.6%	-2.7%
COc1ccc(CCn2c(S)nc3ccccc3c2=O)cc1	?	i	3.16µM*	1.4%	-2.6%	-16.1%
CC(C)(C)C(=O)NC(=S)Nc1ccc(Cc2ccncc2)cc1	12.6µM*	i	12.6µM*	?	-26.7%	3.7%
COc1cccc(/C=C/C(=O)c2cccc([N+](=O)[O-])c2)c1	4.47µM*	i	-101.3%	8.7%	-12.4%	-1.8%
Cc1ccnc(NCc2cccc3ccccc23)c1	?	?	15.8µM*	?	-8.3%	-23.5%
O=c1c2oc3ccccc3c2n(Cc2ccc(Cl)cc2)c(=O)n1Cc1ccc2c(c1)OCO2	/	/	/	-21.8%	/	-17.3%
c1ccc(-c2nc3c4ccccc4ccn3c2CC2CCCCC2)cc1	/	i	/	/	17.3%	/
Cc1cccc(NC(=S)NC2CCSc3ccccc32)c1 (centres undefined)	5.62µM*	i	3.55µM*	?	2.6%	-24.7%
CC(=O)O[C@H]1CC[C@]2(C)[C@H]3CC=C4[C@@H]5[C@@H](C)[C@H](C)CC[C@]5(C(=O)O)CC[C@@]4(C)[C@]3(C)CC[C@H]2C1(C)C	7.7%	/	?	/	/	/
O=c1c2ccccc2[nH]c(=S)n1-c1cccc(S(=O)(=O)N2CCCC2)c1	?	i	3.16µM*	-19.4%	29.7%[11.3 µM]	11.9%
Cc1nonc1OCCNCc1c(C(=O)N2CCCCCCC2)nc2ccc(Cl)cn12	-13.2%	i	45.6%	?	/	-10.2%

Compound activity deposited in PubChem BioAssay by National Center for Advancing Translational Sciences (NCATS).
